Screening data: PubChem BioAssay, several laboratories
Most compounds without a hit are left out; they make up all but 4.6% or so of the library.
PfHsp90 yeast 2: growth inhibition of yeast expressing Plasmodium Hsp90. S. cerevisiae expressing PfHsp90, BacTiter-Glo ATP, 48 h; yeast lacking PDR1 and PDR3 efflux regulators. inhibition, % at 9.4 µM. hit rate 0.32% among 310,000. AID 504621;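 active = every replicate shows inhibition above about 80%, whatever the replicate mean, limit read from the data; inconclusive = mean inhibition reaches the set limit but some replicate falls short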
tim23-1 inh: inhibits growth of tim23-1 mutant yeast | AID 463212 | S. cerevisiae tim23-1 growth, BacTiter-Glo luminescence, 24 h | hit rate 1.3% among 330,000 | inhibition, % at 20 µM;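 active = growth inhibition of the mutant yeast at or above 50%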;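 note: temperature-sensitive mutant grown at 25 °C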
tim10-1 inh: growth inhibitors of tim10-1 mutant yeast. inhibition, % at 20 µM. hit rate 2.2% among 330,000. S. cerevisiae tim10-1 ts strain growth, BacTiter-Glo, 24 h;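 active = inhibition of at least 40%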;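 note: mutant grown at 25 °C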
SKKanGAS inh: inhibitors of SKKanGAS S. pyogenes growth in kanamycin (SK-promoter or general growth effect); BacTiter-Glo, 6 h; inhibition, % at 7.5 µM; hit rate 1.3% among 300,000; AID 1662;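 active = mean replicate score, as percent of positive control median, at least 50; inconclusive = mean below 50 but one replicate at or above 50; inactive = mean and every replicate below 50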;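 note: strain carries kanamycin resistance gene driven by streptokinase promoter and grows in 40 µg/ml kanamycin; loss of luminescence reflects streptokinase promoter inhibition or plain growth inhibition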
V-ATPase pH: alters yeast V-ATPase proton transport; S. cerevisiae, pHLuorin cytosolic pH fluorescence; hit rate 0.37% among 350,000; response, % at 10 µM; in the data active = response mostly above about 7.3%, no sharp cut-off; inactive = mostly below about 5.4%; note: actives read high
TIM10 inh: growth inhibitors of TIM10 yeast strain | S. cerevisiae TIM10 strain growth, BacTiter-Glo luminescence, 24 h | hit rate 1.4% among 330,000 | AID 463195 | inhibition, % at 10 µM;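 active = inhibition of 40% or more at the single tested concentration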;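 note: wild-type TIM10 isogenic control strain grown at permissive 25 °C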
tim10-1 conf: confirmation of tim10-1 mutant yeast growth inhibitors | inhibition, % at 20 µM | shares compounds with tim10-1 inh | S. cerevisiae tim10-1 ts strain growth, BacTiter-Glo, 24 h | hit rate 56% among 7,400;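 active = inhibition of yeast growth at or above a set limit in either of two repeat tests at 20 µM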;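 note: tim10-1 mutant grown at permissive 25 °C to find synthetic lethal compounds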
TIM10 conf: confirmation of TIM10 yeast growth inhibitors; S. cerevisiae tim10 strain growth, BacTiter-Glo luminescence, 24 h; shares compounds with TIM10 inh; hit rate 63% among 4,600; inhibition, % at 10 µM;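 active = inhibition of yeast growth at or above a set limit in either of two replicates at 10 µM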; note: this counterscreen used the strain with wild-type TIM10
tim23-1 conf: tim23-1 yeast growth inhibition, confirmed. shares compounds with tim23-1 inh. inhibition, % at 20 µM. hit rate 83% among 4,400. S. cerevisiae tim23-1 growth, BacTiter-Glo luminescence, 24 h;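 active = inhibition above about 39% in either of two replicate wells at 20 µM, limit read from the data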;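 note: temperature-sensitive tim23-1 mutant grown at 25 °C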
Each line names hits and unclear results; the compound was inactive in the other large screens (follow-up assays come after a bar, where shown).

CCNC(=S)NNC(=O)c1cc(-c2cccc(OC)c2)nc2ccccc12	tim23-1 inh 56.2, tim10-1 inh 56.0 | tim10-1 conf 50.3 | tim23-1 conf 53.7
CCc1nc2sc3ccccc3c(=O)c2c(=O)n1Cc1ccco1	tim23-1 inh 52.8, tim10-1 inh 68.7 | tim10-1 conf 60.5 | tim23-1 conf 62.1
O=C(Nc1nnc(-c2ccco2)o1)c1cccc(N2C(=O)CCC2=O)c1	none
CCOc1ccc(NC(C)c2cc(Cl)ccc2O)cc1 (stereo not drawn)	none
CC(=O)Nc1ccc(-c2ccc(NC(C)=O)cc2)cc1	none
Cc1cccc(NC(=O)c2cccc(S(=O)(=O)N(C)C3CCCCC3)c2)n1	none (no result: PfHsp90 yeast 2, tim23-1 inh, tim10-1 inh, SKKanGAS inh, TIM10 inh)
CCOc1ccccc1N(CC(=O)Nc1cccnc1)S(C)(=O)=O	none
C/C(=N\NC(=S)Nc1cccc(C)c1)c1ccccc1	tim23-1 inh 51, tim10-1 inh 51, TIM10 inh 60 | tim10-1 conf 50 | TIM10 conf inactive | tim23-1 conf 52
Cc1ccccc1/C(N)=N/OC(=O)/C=C/c1ccccc1	tim23-1 inh 72.7, tim10-1 inh 75.9, TIM10 inh 76.3 | tim10-1 conf 51.5 | TIM10 conf 68.0 | tim23-1 conf 56.2
O=C(Nc1scc(-c2ccccc2)c1C(=O)O)c1ccc(F)cc1	tim23-1 inh 84.8, tim10-1 inh 67.0, TIM10 inh 60.3 | tim10-1 conf 71.8 | TIM10 conf 45.4 | tim23-1 conf 86.5
CCC1CCCCN1S(=O)(=O)c1ccc(NC(=O)c2cccs2)cc1 (stereo not drawn)	tim23-1 inh 72.0, tim10-1 inh 72.2, TIM10 inh 64.3 | tim10-1 conf 64.6 | TIM10 conf 67.8 | tim23-1 conf 78.5
CCCOc1ccc(C(=O)N/N=C/c2c[nH]c3ccc(Br)cc23)cc1	tim23-1 inh 55, tim10-1 inh 43 | tim10-1 conf 37 | tim23-1 conf 54
CCOC(=O)c1cn2c(C)cccc2n1	none
O=C(Nc1cccc2cccnc12)c1ccccc1Cl	none (no result: PfHsp90 yeast 2)
COc1cc(/C=C(\C#N)C(=O)NCC2CCCO2)ccc1OC(=O)c1ccco1 (stereo not drawn)	tim23-1 inh 64, tim10-1 inh 40 (no result: PfHsp90 yeast 2, SKKanGAS inh) | tim10-1 conf 34 | tim23-1 conf 53
Cc1ccccc1/C(N)=N/OC(=O)c1cccs1	tim23-1 inh 67.7, tim10-1 inh 61.4, TIM10 inh 70.0 | tim10-1 conf 50.4 | TIM10 conf inactive | tim23-1 conf 48.2
CC(=O)Nc1ccc(C(=O)NCC2(N3CCCCC3)CCCCC2)cc1	none
Cc1nnnn1/C(=C\c1ccccc1)C(=O)OCC(=O)Nc1ccc(Cl)cc1F	tim23-1 inh 79.6, tim10-1 inh 43.8, TIM10 inh 96.4 | tim10-1 conf inactive | TIM10 conf 74.9 | tim23-1 conf 40.4
CC(=O)c1sc(-c2ccc(Cl)cc2)cc1N	tim23-1 inh 59.5, tim10-1 inh 50.2 | tim10-1 conf inactive | tim23-1 conf 44.8
Cc1c(C(=O)N2CCN(c3ccccc3F)CC2)sc2nc(-c3ccccc3)cn12	tim23-1 inh 53, tim10-1 inh 54, TIM10 inh 54 | tim10-1 conf 54 | TIM10 conf 51 | tim23-1 conf 75
Cc1nc(N2CCN(Cc3ccc4c(c3)OCO4)CC2)c2oc3ccccc3c2n1	none (no result: tim23-1 inh, tim10-1 inh, SKKanGAS inh, TIM10 inh)
Fc1ccc(-c2ccnc3nc(N4CCOCC4)nn23)cc1	none (no result: PfHsp90 yeast 2)
O=C(O)c1ccc(/C=N/NC(=O)c2ccc3c(c2)OCCO3)cc1	none
COc1ccc2c(c1)c1ccc3c(c1n2C)C(=O)C=CC3=O	tim23-1 inh 68, tim10-1 inh 47, TIM10 inh 55 (no result: SKKanGAS inh) | tim10-1 conf 60 | TIM10 conf 93 | tim23-1 conf inactive
NN(Cc1ccccc1)C(=S)Nc1ccc(Cl)c(Cl)c1	tim23-1 inh 71.4, tim10-1 inh 41.2, TIM10 inh 49.6 | tim10-1 conf 66.2 | TIM10 conf 51.1 | tim23-1 conf 68.8
COc1cc(C(=S)N2CCOCC2)ccc1OC(=O)c1cc([N+](=O)[O-])cc([N+](=O)[O-])c1	none
O=C(Oc1c(Cl)cc(Cl)c2cccnc12)c1ccco1	PfHsp90 yeast 2 129, tim23-1 inh 89, tim10-1 inh 65, SKKanGAS inh 85, TIM10 inh 71 | tim10-1 conf 48 | TIM10 conf 67 | tim23-1 conf 72
COc1ccccc1/C=C(\C#N)C(=O)c1cccn1C	tim23-1 inh 59, tim10-1 inh 43 | tim10-1 conf inactive | tim23-1 conf 50
O=[N+]([O-])c1cnc(Nc2ccc(Cl)cn2)c([N+](=O)[O-])c1	tim23-1 inh 73.1, tim10-1 inh 73.1, TIM10 inh 49.6 | tim10-1 conf 69.0 | TIM10 conf 32.8 | tim23-1 conf 81.3
O=C(NCc1cccnc1)/C(=C/c1ccc(-c2ccc(Cl)cc2)o1)S(=O)(=O)c1ccccc1	tim23-1 inh 59, tim10-1 inh 52, TIM10 inh 53 | tim10-1 conf 48 | TIM10 conf 49 | tim23-1 conf 57
Cc1[nH]nc(-c2ccc(O)cc2O)c1Oc1ccccc1	none
C(=N/Nc1nccs1)/c1cccnc1	none
C=CCNC(=O)/C(C#N)=C/c1ccccc1Cl	tim23-1 inh 85, tim10-1 inh 51, TIM10 inh 66 | tim10-1 conf 63 | TIM10 conf 74 | tim23-1 conf 80
O=C(CSc1nc(=O)n(CCCN2CCOCC2)c2c1CCCC2)Nc1cccc(Cl)c1	none
COc1cc(/C=C(\C#N)C(=O)NCC2CCCO2)ccc1OC(C)C (stereo not drawn)	none
COc1ccc(/C=C2\SC(=O)N(CCn3cnnn3)C2=O)cc1	none
CCOc1ccc(S(=O)(=O)N2CCCC(C(=O)N3CCOCC3)C2)cc1Cl (stereo not drawn)	none
Oc1ccccc1-c1cc(-c2cccc(F)c2)n[nH]1	tim23-1 inh 64, tim10-1 inh 41 | tim10-1 conf inactive | tim23-1 conf 52
O=C(COC(=O)CNC(=O)c1cccc(OC(F)F)c1)NNC(=O)c1ccccc1	none (no result: SKKanGAS inh)
CS(=O)(=O)c1ccc2nc(NC(=O)C3=NN(c4ccccc4)C(=O)CC3)sc2c1	none
Cn1nnc(NC(=S)NC(=O)c2cccc3c(Cl)cccc23)n1	tim23-1 inh 52.1, tim10-1 inh 48.7 | tim10-1 conf inactive | tim23-1 conf 38.6
